Data: ChEMBL document CHEMBL3988442, “University of Dundee, Small-Polar-MMV Screening Library” (2021)

Key:
[1] = molecular target: T1, Aspartate--tRNA(Asp/Asn) ligase (Mycobacterium tuberculosis (strain ATCC 25618 / H37Rv)) (UniProt P9WFW3); assay: Assay for Asp RNA synthetase-1 from Mycobacterium tuberculosis; type: functional; set-up: scale not given: direction of the effect not stated beside the values; conditions: 30 µM; also: in the data most compounds retested in dose-response had high values
T1 sequence (whole entry): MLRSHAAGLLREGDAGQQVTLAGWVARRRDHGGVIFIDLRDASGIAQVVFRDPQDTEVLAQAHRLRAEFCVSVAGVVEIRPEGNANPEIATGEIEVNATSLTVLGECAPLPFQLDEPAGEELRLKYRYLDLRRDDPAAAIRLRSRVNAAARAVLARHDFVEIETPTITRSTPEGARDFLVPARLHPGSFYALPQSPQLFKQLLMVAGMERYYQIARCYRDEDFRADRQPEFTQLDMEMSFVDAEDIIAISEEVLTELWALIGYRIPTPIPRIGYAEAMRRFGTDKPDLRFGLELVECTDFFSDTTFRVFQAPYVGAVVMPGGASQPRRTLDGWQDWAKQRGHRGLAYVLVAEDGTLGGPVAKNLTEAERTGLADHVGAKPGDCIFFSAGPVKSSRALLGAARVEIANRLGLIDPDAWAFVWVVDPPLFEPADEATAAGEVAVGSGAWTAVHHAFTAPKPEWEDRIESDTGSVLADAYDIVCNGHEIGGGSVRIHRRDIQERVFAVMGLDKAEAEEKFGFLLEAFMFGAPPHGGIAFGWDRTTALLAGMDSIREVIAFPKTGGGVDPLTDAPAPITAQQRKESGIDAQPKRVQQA

[2] = molecular target: Shiga toxin 2 (Escherichia coli O157:H7) (UniProt P09385+P09386); assay: E. coli 0.157:H7 Shiga Toxin SOP - stx2 screening assay; type: functional; set-up: scale not given: direction of the effect not stated beside the values; conditions: 30 µM

SMILES	Percent Effect [1] [%]	Percent Effect [2] [%]
CCC(C)(NCC(=O)Nc1nc(C)cs1)c1nc(C)cs1 (configuration not stated)	2.89	-28.4
CCc1ccc(CN2CCC3(CC2)NC(=O)CC3c2ccncc2)o1 (configuration not stated)	7.7	-9.95
c1csc(-c2nc(CN3CCOC(Cn4cncn4)C3)cs2)c1 (configuration not stated)	-6.66	31.4
Cc1nc(NCc2cccnc2)c2c(n1)c(C)nn2C	10.4	-31.1
Cc1nccn1-c1cc(CNC(=O)CCC2CCCO2)ccn1 (configuration not stated)	2.98	2.2
CC(C(=O)N1CCc2ccccc2C1)n1cc(Br)cn1 (configuration not stated)	2.59	-59.4
O=C(Cn1nc2c(cc1=O)CCCC2)N[C@@H](Cc1ccccc1)C(=O)O	0.174	-48
CSCCCNC(=O)Nc1cccc(-c2nccn2C)c1	-3.93	-93.1
CCn1c(C(=O)N2CCN(C(=O)NC(C)C)CC2)cc2ccccc21	2.76	18.3
CCc1nc(CN(Cc2cccs2)CC2CCCO2)no1 (configuration not stated)	2.75	15
Cc1csc(CNC(=O)N(C)Cc2cnn(C)c2)n1	1.54	-1.35
Cc1cnc2n(c1=O)CC(C(=O)Nc1cccc3cccnc13)CS2 (configuration not stated)	16.3	23.5
CN(C)S(=O)(=O)N1CC[C@@H]2CN(Cc3cnn(C)c3)C[C@@H]2C1	6.22	-8.71
CC(C)c1nccn1-c1cccc(C2CCCN2S(=O)(=O)N(C)C)n1 (configuration not stated)	8.78	0.999
CN(Cc1nc(N)c2ccccc2n1)C1CCCN(c2cccnn2)C1 (configuration not stated)	-4.22	-28.7
Cc1cc(C(C)NC(=O)N2CCC(n3cncn3)CC2)c(C)s1 (configuration not stated)	0.6	6.48
O=C(COC(=O)Cc1cccs1)NCc1cccc(NC(=O)C2CC2)c1	-1.66	28
COc1ccc(OCC(=O)NS(=O)(=O)c2cc(F)ccc2F)cc1	-1.01	-20.6
CCn1cc(CN2CCCN(C(=O)CCCn3cncn3)CC2)cn1	-4.34	-21.5
CCN(CC)C(=O)Nc1cc2c(cc1SC)OCCO2	-1.51	12
O=C(Nc1cc(F)ccc1OCC1CCCO1)N1CCCC1 (configuration not stated)	-3.7	0.98
COCC1CN(C(=O)C2=CCCCC2)Cc2cnn(CC3CC3)c21 (configuration not stated)	0.918	-7.05
CC(C)N1CCn2c(nc3cc(C(N)=O)ccc32)C1	0.319	-34
CCc1[nH]ncc1C(=O)N1CCCC(n2nc(C)nc2C)C1 (configuration not stated)	-1.03	12.8
CCOCC(O)CN1CCN(C(=O)c2cccnc2OC)CC1 (configuration not stated)	-1	12.8
Nc1ncc2c(n1)CN(C1CCCC1)C2=O	6.87	-55.7

SMILES	Percent Effect [1] [%]	Percent Effect [2] [%]
CCc1nc(C(=O)N2CCCC2)nn1-c1ccccc1Cl	-1.24	6.73
Cc1cnc(CN(C)C2CCN(CC(=O)Nc3c(C)n[nH]c3C)C2)o1 (configuration not stated)	-2.74	-14.3
CCn1ccnc1CN1CCN(CCOc2cccc(C#N)c2)CC1	-0.322	-9.38
COCCN1CCC(CNC(=O)C2(c3cccc(C)c3)CC2)CC1	5.2	-5.28
c1cc(CNCC2CNc3ccnn3C2)cc(N2CCCCC2)n1 (configuration not stated)	-2.55	-110
O=S(=O)(C1CC1)N1CCC2(CC1)CC(Oc1cccnc1)CO2 (configuration not stated)	6.21	-0.225
Cc1nccnc1CN1CCC2(CCCN(C3CCOCC3)C2=O)C1 (configuration not stated)	2.6	-28.8
Cc1cccc(C(=O)NCc2ccc(S(N)(=O)=O)cc2)n1	-0.577	-16.4
Cc1ccc(C)c(OC2CCN(C(=O)c3ccc(C)[nH]c3=O)CC2)c1	-5.01	16
O=C(CN(Cc1cccnc1)CC1CCCO1)Nc1ccc(F)cc1 (configuration not stated)	5.92	-3.06
COCC1c2c(cnn2CC2CC2)CCN1Cc1nccs1 (configuration not stated)	0.524	-52.1
Cc1csc([C@@H]2C[C@@H]3CCN(Cc4cnn(C)c4)C[C@H]3O2)n1	-2.71	-29.9
Nc1nc(C2CCN(C(=O)c3cncs3)CC2)cs1	-0.134	-3.12
CCn1c(C)nnc1CN(C)C1CCN(CCc2ccncc2)C1 (configuration not stated)	2.19	13.6
CN(C)C(=O)CSc1nnc(CCNC(=O)OC(C)(C)C)o1	2.93	-59.4
O=C(Cc1ccccn1)N1CCC2(CC1)CC(Oc1ccccn1)CO2 (configuration not stated)	-3.87	-3.37
Cn1cc(CC(=O)N2CCC(Nc3cccnn3)CC2)c2ccccc21	2.29	-25.9
Cc1nnc(C(C)NCC2(c3ccc(Cl)cc3)CCCC2)o1 (configuration not stated)	4.47	3.13
Cc1ccc(CNC(=O)Cn2ncc3c2c(C)nn3C)cc1	-3.46	-20.9
CCc1cnc(CN(C)C2CCN(CCc3ccccn3)C2)o1 (configuration not stated)	0.0557	-7.08
Cc1[nH]ccc1C(=O)N1CCC(c2nnc(Cn3cccn3)n2C)CC1	-2.14	-9.29
CC(C)c1ccsc1C(=O)N1CCCN(Cc2cscn2)CC1	6.6	14.7
O=C1NCCCCC1Sc1nnc(-c2cccnc2)n1C1CC1 (configuration not stated)	-3.62	7.22
O=C(Cn1cnnn1)N1CCCCC1Cn1cccn1 (configuration not stated)	-0.885	9.78
CN(Cc1nnc2n1CCC2)C(=O)Cc1ccc2c(c1)OCCO2	4.23	18.1
O=C(c1cnccn1)N1CCc2ncnc(-c3cccnc3)c2CC1	-2.48	-12.4

SMILES	Percent Effect [1] [%]	Percent Effect [2] [%]
CSc1nccn1-c1cccc(C(=O)NCCCN2CCOCC2)c1	-1.07	27.6
O=C(CCCc1nc2ccccc2[nH]1)N1CCCC(n2cccn2)C1 (configuration not stated)	0.834	3.01
CCS(=O)(=O)N1CCO[C@H]2[C@H](OCCCn3cccn3)CC[C@@H]21	0.786	-17.2
Cc1cnn(CCNCc2nc(COc3ccc(F)cc3)no2)c1	-1.72	16.3
CCn1cnnc1CNC(=O)N1CCCN(C(C)=O)CC1	-0.98	25.6
CN(C)Cc1ccc(C2CCCCN2C(=O)c2cc(C3CC3)n[nH]2)cc1 (configuration not stated)	-1.82	2.95
O=C(c1cnccn1)N1CCOCC2(CCN(C3CCOCC3)C2)C1 (configuration not stated)	3.28	-36.9
O=C(c1cccnc1)N1CCCC2(CCN(c3ccsc3)C2=O)C1 (configuration not stated)	7.21	-14.1
O=C(c1cccc(Cl)c1)N1CC[C@H]2[C@H]1CCN2CC1CCOCC1	-4.93	-25.2
O=C(NCCCN1CCCCC1)c1ccc(-n2ccc3ccccc32)s1	5.58	-90
Cc1cccc(-c2ccc3nc(C4CCN(CC5CC5)CC4)nn3c2)c1	-1.89	-31.4
C[C@H]1CN(Cc2cnn(C)c2)C[C@@]12CCN(Cc1cccnc1)C2=O	-2.89	-10.2
O=C(c1ccc(C2CCCO2)s1)N1CCN(c2ccccc2F)CC1 (configuration not stated)	1.1	-30.2
Cc1ccc(C)c(CNC(=O)NC(C)(C(=O)O)c2ccco2)c1 (configuration not stated)	4.16	17
CC(NC(=O)NCc1ccc(Cl)cc1)c1ccccn1 (configuration not stated)	0.364	-27.4
COc1c(CNC2CCSc3ccc(F)cc32)c(C)nn1C (configuration not stated)	0.879	-10.4
CCCc1n[nH]c(C2CN(CCn3cccn3)CCO2)n1 (configuration not stated)	3.43	6.67
COCC1CC2(CCN(Cc3cnn(C)c3)CC2)CN1c1ncccn1 (configuration not stated)	-0.238	-22.6
Cn1ncc2c1NC(=O)CC2c1ccc(Cl)cc1Cl (configuration not stated)	5.72	-26.2
Cc1n[nH]c(C)c1C1CCCN1C(=O)NCCSC(C)(C)C (configuration not stated)	3.45	-9.79
CC(C)(C)c1noc(CN2CCN(C(=O)c3cccs3)CC2)n1	0.425	6.49
CC(C)c1noc(CN(Cc2ccccc2F)C2CC2)n1	12.6	-59.6
CN(C(=O)c1cccc2[nH]ncc12)C1CCN(c2ccccn2)CC1	4.76	24.8
Cn1cc(C(=O)NCC2CCN(C(=O)NCC(F)(F)F)CC2)cn1	2.43	-39.4
COCCNC(=O)Cn1nc(C(C)C)c2cnn(C(C)(C)C)c2c1=O	-1.87	5.6
Cn1cnc2c1C(COCC1CC1)CN(Cc1ccc3c(c1)OCO3)C2 (configuration not stated)	0.999	-23.1

SMILES	Percent Effect [1] [%]	Percent Effect [2] [%]
Cc1noc(C)c1CNC(=O)c1ccc(NC2CC2)nc1	3.65	13.4
COc1ccc(NC(=O)NC(C)c2nc[nH]n2)cc1 (configuration not stated)	-1.71	5.29
CC(C)CCN1CC2(CCCN(C(=O)c3cscn3)C2)CCC1=O (configuration not stated)	8.2	-13.4
O=C(NCCCOCC1CC1)Nc1cccnc1N1CCOCC1	-1.34	4.93
Cc1cc(C)cc(C2(C(=O)N3CCCC(n4cncn4)C3)CC2)c1 (configuration not stated)	0.962	26.6
Cc1ccc(C(=O)N2CCCC2c2nnc3n2CCCCC3)o1 (configuration not stated)	-0.223	-7.29
Cc1ccc(N2CC[C@H]3C[C@@H](C(=O)N4CCOCC4)O[C@H]3C2)nn1	0.749	12.8
Cc1cccc(OCCNC(=O)CN2CCCC2Cn2cccn2)c1 (configuration not stated)	-1.71	-0.164
COCCN1C[C@@H]2CN(Cc3ccsc3)CCC[C@]2(C(=O)O)C1	2.26	-14.2
Cc1cnn(CC2CN(Cc3nc(-c4ccoc4)no3)CCO2)c1 (configuration not stated)	-3.63	24
Cc1cncc(C(=O)N2Cc3ccccc3C3(CCN(C)CC3)C2)c1	-2.03	-1.24
CCc1c(C(=O)N2CCN(c3ncccn3)CC2)cnn1C(C)(C)C	3.62	30.7
COc1cccn(CC(=O)N(C)CCOc2cc(C)cc(C)c2)c1=O	38.9	-20.3
O=C(c1cccc(CN2CCCC2)c1)N1CCCC(n2cncn2)C1 (configuration not stated)	11.7	14
CNc1cc2c(nn1)CCN(C(=O)c1ccc(-n3nccc3C)cc1)C2	-2.02	26.8
CCCn1nccc1C(=O)N1CCCN(CCCc2ccccc2)CC1	-3.6	-14.4
COc1cccc(C(=O)N2CCCC(c3cc(C)[nH]n3)C2)c1OC (configuration not stated)	-1.08	27
Cn1ncc2c1NC(=O)CC2c1ccc(O)cc1 (configuration not stated)	0.0331	-13.8
O=C(Cc1ccc2c(c1)CCO2)N1CCN(c2cnccn2)CC1	-4.06	-23.3
c1ccc2sc(CN3CCOC(Cn4cccn4)C3)nc2c1 (configuration not stated)	-0.285	27.3
Cc1ccc(SCC(=O)NS(=O)(=O)c2ccc3c(c2)OCCO3)cc1	3.3	21.2
O=C(Cc1ccsc1)N1CCCC(c2n[nH]c3nccnc23)C1 (configuration not stated)	-5.85	6.36
COCCCN1CCCN(C(C)C(=O)Nc2cccc(I)c2)CC1 (configuration not stated)	0.0704	-31.1
